The results in this text go back to PubChem BioAssay.

Active and inactive are the calls of the source. Unless noted, how the calls were made is not given here.

The nature of test [1]: resazurin metabolic signal in HepG2 cells – cell-based, resazurin fluorescence, 24 h, PK04 Diversity Set, profiling panel (AID 1172). Further: test concentration not given here. The note with it: HepG2 viability, higher = more signal.
Test [2] in a line: budding yeast growth changes without added modifier – OD600, strain BY4716, 24 h, basal condition, primary screen (AID 1173). The note with it: S. cerevisiae BY4716 growth, OD600, 24 h; higher = more signal, called active from +8 up or from −8 down.
Test [3] is described as follows: viability profiling in MM1S myeloma cells – cell-based, resazurin fluorescence, basal, 24 h, PK04 Diversity Set, profiling panel (AID 1174).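 Further: MM1S multiple myeloma cell line; test concentration not given here.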 The note with it: higher = more signal, called active from +8 up or from −8 down.
The target of test [4] is Dihydroorotate dehydrogenase (quinone), mitochondrial (Plasmodium falciparum (isolate 3D7)) (UniProt Q08210). Nature of the test: inhibition of P. falciparum DHODH – biochemical, C-terminal His tag, absorbance 600 nm, primary screen (AID 1175).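 Further: recombinant parasite enzyme with a five histidine tag at its C terminus; test concentration not given here.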 The settings on record: PfDHODH enzyme, DCIP absorbance 600 nm; higher = more signal, called active from +8 up or from −8 down.
Test [5] is described as follows: inhibition of PAO1 biofilm formation – strain PAO1, LB-PBS medium, absorbance 600 nm, primary screen (AID 1176). Further: test concentration not given here. The settings on record: P. aeruginosa PAO1 growth/biofilm, A600, 12 h; higher = more signal.
Test [6] is described as follows: growth modulation of vineyard yeast isolate – strain RM11-1a, OD600, basal, 24 h, primary screen (AID 1177).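 Further: cultures grown under basal conditions with no added stressor; test concentration not given here.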 The settings on record: S. cerevisiae RM11-1a growth, OD600, 24 h; higher = more signal, called active from +8 up or from −8 down.
A short description of test [7]: growth of efflux-deficient E. coli DRC39 – strain DRC39, OD650, 24 h, E. coli filamentation inducers, primary screen (AID 1178).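 Further: growth measured as culture turbidity by optical density at 650 nm; test concentration not given here.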 The note with it: E. coli DRC39 acrAB, higher = more signal, called active from +8 up or from −8 down.
Test [8] can be described thus: growth of efflux-deficient E. coli DRC39 – strain DRC39, OD650, 48 h, E. coli filamentation inducers, primary screen (AID 1179).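 Further: screen aims at cell division blockers that make cells filament.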 The note with it: E. coli DRC39 delta-acrAB growth, higher = more signal, called active from +8 up or from −8 down.
Test [9] can be described thus: viability profiling in RPMI8226 myeloma cells – cell-based, resazurin fluorescence, basal, 24 h, PK04 Diversity Set, profiling panel (AID 1180).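 Further: RPMI8826 multiple myeloma cell line at 5000 cells per well; test concentration not given here.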 The settings on record: higher = more signal.
Test [10] addresses E3 ubiquitin-protein ligase XIAP (Homo sapiens) (UniProt P98170). Nature of the test: small molecules binding XIAP protein – biophysical, small-molecule microarray, fluorescence 635 nm, primary screen (AID 1181).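 Further: score merges 667 nm emission and signal to noise over triplicate slides.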 The settings on record: higher = more signal.

Chain of E3 ubiquitin-protein ligase XIAP (Homo sapiens) (P98170 whole entry, looked up): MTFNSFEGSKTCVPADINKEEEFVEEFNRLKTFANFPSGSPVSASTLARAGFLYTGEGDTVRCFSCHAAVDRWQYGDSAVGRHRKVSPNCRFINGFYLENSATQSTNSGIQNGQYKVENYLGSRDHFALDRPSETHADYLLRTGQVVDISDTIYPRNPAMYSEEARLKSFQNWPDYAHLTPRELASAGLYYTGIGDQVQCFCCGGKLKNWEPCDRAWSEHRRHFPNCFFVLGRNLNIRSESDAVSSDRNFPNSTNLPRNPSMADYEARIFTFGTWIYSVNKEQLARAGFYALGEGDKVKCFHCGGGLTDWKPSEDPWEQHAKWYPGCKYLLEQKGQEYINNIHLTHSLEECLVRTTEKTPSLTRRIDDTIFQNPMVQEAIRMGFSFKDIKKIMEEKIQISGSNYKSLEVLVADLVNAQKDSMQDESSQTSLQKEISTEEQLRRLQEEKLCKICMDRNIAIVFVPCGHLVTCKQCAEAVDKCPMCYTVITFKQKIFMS
Chain of Dihydroorotate dehydrogenase (quinone), mitochondrial (Plasmodium falciparum (isolate 3D7)) (Q08210 whole entry, looked up): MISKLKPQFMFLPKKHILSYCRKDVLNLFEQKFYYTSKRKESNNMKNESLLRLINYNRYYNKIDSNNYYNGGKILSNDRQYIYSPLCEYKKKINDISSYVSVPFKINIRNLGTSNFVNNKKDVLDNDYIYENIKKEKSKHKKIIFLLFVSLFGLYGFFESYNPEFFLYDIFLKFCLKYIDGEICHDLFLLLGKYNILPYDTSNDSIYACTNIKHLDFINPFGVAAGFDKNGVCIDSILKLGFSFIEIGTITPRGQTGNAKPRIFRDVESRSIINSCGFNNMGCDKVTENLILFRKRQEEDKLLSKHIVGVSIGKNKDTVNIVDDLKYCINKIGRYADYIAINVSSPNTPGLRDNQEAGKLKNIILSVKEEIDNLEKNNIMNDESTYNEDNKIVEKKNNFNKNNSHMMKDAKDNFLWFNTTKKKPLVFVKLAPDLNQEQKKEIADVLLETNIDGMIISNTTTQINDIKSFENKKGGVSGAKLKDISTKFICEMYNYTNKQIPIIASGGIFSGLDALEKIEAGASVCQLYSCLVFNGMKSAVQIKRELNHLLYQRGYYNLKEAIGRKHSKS

`NC(=O)NCC#Cc1ccc2c(c1)[C@]1(C(=O)N2)[C@H](c2ccc(O)cc2)N2[C@H](c3ccccc3)[C@H](c3ccccc3)OC(=O)[C@H]2[C@@H]1C(=O)O`: the z-score in test [1] is 0.587; in test [2] it was 0.453 (inactive); in test [3], 0.277 (inactive); in test [5], 0.237 (inactive); in test [6] it was 0.726 (inactive); in test [7], -0.338 (inactive). Also, the z-score in [8] was -0.176 (inactive); in [9] it was 0.772. The composite z-score was -0.268 (inactive) in [4] and 0.0975 in [10].

As for `CCOC(=O)C[C@H]1[C@H](OC(=O)c2ccccc2-c2ccccc2)[C@@H](NC(=O)CC(C)C)c2cc(OCCCO)ccc2N1C(=O)Cc1ccc(OC)cc1`, the z-score was -0.211 in test [1]; -0.184 (inactive) in [2]; 0.0683 (inactive) in test [3]; -0.165 (inactive) in [5]; -0.0992 (inactive) in test [6]; -0.234 (inactive) in test [7]. Further, the z-score in test [8] was -0.488 (inactive); in test [9], 0.456. Also, the composite z-score is 0.712 (inactive) in test [4] and -0.135 in test [10].

Regarding `COC(=O)C[C@H]1O[C@]2(C(=O)N(C)c3ccccc32)[C@@H](C)[C@@H]1[Si](C)(C)F`, the z-score in [1] is 0.951; in test [2], -2.55 (inactive); in test [3], 1.55 (inactive); in test [5] it was 0.908 (inactive); in test [6], -2.64 (inactive); in test [7], 1.51 (inactive). Also, the values for the z-score in test [8] and in [9] were 0.847 (inactive) and 2.42, respectively. Also, the composite z-score in test [4] is -1.49 (inactive); in [10] it was 0.103.

`CC(C)=CCN[C@H](CO)c1ccccc1`: the z-score is -0.347 in test [1]; -6.22 (inactive) in test [2]; -0.362 (inactive) in [3]; -0.517 (inactive) in [5]; -0.17 (inactive) in test [6]; -0.387 (inactive) in [7]. Besides, the figures for the z-score in [8] and in test [9] were -1.49 (inactive) and -0.974, respectively. In addition, the composite z-score in [4] was -2.14 (inactive); in test [10], 0.213.

Turning to `CCCC[C@@H]1C[C@H]1[C@@H](NC(=O)C(C)(C)C)c1ccc(C(F)(F)F)cc1`, the z-score was -0.549 in [1]; 0.594 (inactive) in test [2]; -0.858 (inactive) in test [3]; 3.07 (inactive) in [5]; 1.17 (inactive) in test [6]; -0.483 (inactive) in test [7]. Further, the z-score in [8] is -0.631 (inactive); in test [9] it was 2.01. The figures for the composite z-score in [4] and in test [10] were -3.55 (inactive) and 0.0256, respectively.

`CCCCC(CC)C(O)C1C=CC2C(=O)N(Cc3ccccc3)C(=O)C2N1n1cnnc1` (stereo not given): the z-score in test [1] was -0.661; in [2] it was 0.374 (inactive); in test [3], -0.763 (inactive); in test [5] it was -0.445 (inactive); in test [6], -0.666 (inactive); in [7], -1.03 (inactive). The z-score in test [8] is -1.46 (inactive); in [9], -1.01. The composite z-score is -0.495 (inactive) in [4] and 0.0228 in [10].

On to `[N-]=[N+]=NCc1ccccc1C[C@]1(C(=O)N2CCCCC2)N=C(c2ccc(OCCCO)cc2)O[C@H]1c1ccccc1N=[N+]=[N-]`, for which the z-score in test [1] was 0.297; in test [2] it was 0.264 (inactive); in test [3], -2.36 (inactive); in [5], 0.426 (inactive); in test [6], 0.875 (inactive); in test [7] it was 0.173 (inactive). In addition, the z-score in test [8] is -0.446 (inactive); in [9], -2.4. Further, the composite z-score was 0.168 (inactive) in test [4] and -0.332 in test [10].

Turning to `COc1ccc([Si](C)(C)[C@@H]2[C@@H](CCO)O[C@]3(C(=O)N(Cc4ccc(N(C=O)c5ccccc5)cc4)c4ccccc43)[C@H]2C)cc1`, the z-score in test [1] was -1.59; in test [2] it was 1.76 (inactive); in [3], -2.44 (inactive); in test [5] it was 1.46 (inactive); in [6], 4.89 (inactive); in test [7], 0.544 (inactive). Further, the z-score in test [8] is -0.339 (inactive); in test [9] it was -2.25. The figures for the composite z-score in test [4] and in [10] were -0.493 (inactive) and -0.184, respectively.

For `COC(=O)C(CC#Cc1ccc2c(c1)[C@]1(C(=O)N2)[C@H](c2ccc(OCCO)cc2)N2[C@H](c3ccccc3)[C@H](c3ccccc3)OC(=O)[C@H]2[C@@H]1C(=O)Nc1nc2ccccc2s1)C(=O)OC`, the z-score in test [1] was 1.51; in [2] it was 2.09 (inactive); in test [3], 0.932 (inactive); in test [5] it was 2.98 (inactive); in test [6], 3.16 (inactive); in test [7], 1.01 (inactive). The z-score in test [8] is 0.824 (inactive); in test [9] it was -0.257. Moreover, the composite z-score in test [4] was -0.983 (inactive); in test [10], -0.138.

For `COc1cc2c(cc1O)C(c1cccs1)N(C)CC2` (stereo not given), the z-score in [1] is -0.493; in test [2], 1.11 (inactive); in test [3] it was -1.55 (inactive); in test [5], 0.282 (inactive); in test [6] it was -0.225 (inactive); in [7], 0.34 (inactive). Also, the z-score was 0.597 (inactive) in [8] and -0.468 in test [9]. The composite z-score was -8.08 (active) in [4] and 0.0682 in test [10].

For the compound `CCCC[C@@H]1C[C@H]1[C@@H](NC(=O)c1ccco1)c1ccccc1C(F)(F)F`, the z-score in test [1] is -0.153; in test [2], 1.67 (inactive); in test [3], -1.25 (inactive); in test [5], -0.0298 (inactive); in test [6], -0.064 (inactive); in test [7], -0.714 (inactive). Further, the z-score in test [8] is -0.127 (inactive); in test [9] it was -0.594. In addition, the composite z-score in test [4] was -0.265 (inactive); in test [10] it was 0.271.

For the compound `COC(=O)[C@@]1(Cc2ccc(OC)cc2)[C@H]2c3cc(C(=O)N(C)C)n(Cc4ccc(S(C)(=O)=O)cc4)c3C[C@H]2CN1C(=O)c1ccccc1`, the z-score in [1] was 0.0042; in [2] it was 0.0274 (inactive); in test [3], -0.19 (inactive); in [5], 2.2 (inactive); in [6], -2.36 (inactive); in [7], 0.366 (inactive). The z-score in test [8] is -0.441 (inactive); in [9], 0.766. For the same compound, the values for the composite z-score in test [4] and in test [10] were -1.4 (inactive) and -0.0139, respectively.

As to `CCOC(=O)C[C@H]1[C@H](OC(=O)c2ccc(C(=O)c3ccccc3)cc2)[C@@H](NC(=O)CC(C)C)c2cc(OCCCO)ccc2N1C(=O)c1ccc2ccccc2n1`, the z-score is 0.85 in [1]; 1.1 (inactive) in test [2]; -0.469 (inactive) in [3]; 0.453 (inactive) in test [5]; 0.8 (inactive) in test [6]; -0.0708 (inactive) in test [7]. For the same compound, the z-score in test [8] was 0.648 (inactive); in test [9], -0.0956. For the same compound, the composite z-score in test [4] is -0.888 (inactive); in test [10] it was -0.102.
